From article PMC7862700, “An all-to-all approach to the identification of sequence-specific readers for epigenetic DNA modifications on cytosine”

Key:
Test in all cases: DAPPL (digital affinity profiling via proximity ligation, sequencing); 10 mM Tris-HCl pH 7.5, 50 mM NaCl, 1 mM DTT, 4% glycerol, room temperature, 30 min; GST-TFs on glutathione beads, 16-mer random dsDNA library, 0.1% formaldehyde crosslink after washing; high values mean tight binding
FEV = target: T1, FEV (Homo sapiens, UniProt Q99581 1-238); conditions: protein: recombinant; tags: N-terminal GST; dsDNA, one strand shown
T1 sequence: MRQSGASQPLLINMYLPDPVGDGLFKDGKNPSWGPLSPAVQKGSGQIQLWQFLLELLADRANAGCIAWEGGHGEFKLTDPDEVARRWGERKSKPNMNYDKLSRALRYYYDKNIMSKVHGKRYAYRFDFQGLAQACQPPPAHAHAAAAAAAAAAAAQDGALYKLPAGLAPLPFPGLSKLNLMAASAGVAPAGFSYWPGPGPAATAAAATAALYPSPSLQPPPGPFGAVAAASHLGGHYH
How it was run: (§1)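 Human transcription factors were made in yeast as GST fusions, captured on glutathione beads and barcoded with DNA. With a tag-only sample included, the pool was incubated with 200 nmole of a random double-stranded 16-mer DNA library in Tris/NaCl/DTT/glycerol buffer at room temperature for 30 min, then crosslinked with 0.1% formaldehyde after washing, ligated by proximity, amplified and sequenced. For binding signal, each hexamer's read frequency for a factor is divided by its frequency for the tag-only sample.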

ETV5 = ETV5 (Homo sapiens, UniProt P41161 1-510); conditions: protein: recombinant; tags: N-terminal GST; dsDNA, one strand shown
Chain of ETV5 (P41161 whole entry): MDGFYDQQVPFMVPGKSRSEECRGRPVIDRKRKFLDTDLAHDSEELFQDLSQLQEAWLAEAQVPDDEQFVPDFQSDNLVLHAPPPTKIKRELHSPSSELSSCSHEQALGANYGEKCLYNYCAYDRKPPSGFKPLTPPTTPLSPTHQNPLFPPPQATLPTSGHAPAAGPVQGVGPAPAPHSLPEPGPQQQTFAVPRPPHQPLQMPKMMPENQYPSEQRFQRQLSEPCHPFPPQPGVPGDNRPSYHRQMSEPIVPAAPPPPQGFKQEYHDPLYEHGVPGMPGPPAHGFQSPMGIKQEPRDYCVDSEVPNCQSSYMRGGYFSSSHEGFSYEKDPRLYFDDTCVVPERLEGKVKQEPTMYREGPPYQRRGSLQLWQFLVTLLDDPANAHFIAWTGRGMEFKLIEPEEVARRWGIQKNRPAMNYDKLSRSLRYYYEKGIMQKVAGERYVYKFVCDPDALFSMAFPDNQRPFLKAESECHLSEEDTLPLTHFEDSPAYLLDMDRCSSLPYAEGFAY
How it was run: as §1

HSF1 = HSF1 (Homo sapiens, UniProt Q00613 1-529); conditions: protein: recombinant; tags: N-terminal GST; chain copies: 3; dsDNA, one strand shown
Chain of HSF1 (Q00613 whole entry): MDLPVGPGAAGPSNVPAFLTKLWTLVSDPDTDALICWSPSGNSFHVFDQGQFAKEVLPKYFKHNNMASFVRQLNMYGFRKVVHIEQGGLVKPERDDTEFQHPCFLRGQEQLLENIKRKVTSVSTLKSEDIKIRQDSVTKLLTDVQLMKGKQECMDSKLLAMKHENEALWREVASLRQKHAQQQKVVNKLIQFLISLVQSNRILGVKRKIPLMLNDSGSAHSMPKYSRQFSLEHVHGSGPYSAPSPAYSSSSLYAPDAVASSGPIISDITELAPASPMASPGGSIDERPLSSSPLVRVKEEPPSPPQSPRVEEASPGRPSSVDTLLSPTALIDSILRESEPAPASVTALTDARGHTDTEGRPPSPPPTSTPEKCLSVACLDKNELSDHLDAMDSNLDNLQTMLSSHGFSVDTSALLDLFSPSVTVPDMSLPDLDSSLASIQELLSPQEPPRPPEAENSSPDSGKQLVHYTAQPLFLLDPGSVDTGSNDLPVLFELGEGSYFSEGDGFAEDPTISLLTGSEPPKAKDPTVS
How it was run: as §1

SPIC = target: T2, SPIC (Homo sapiens, UniProt Q8N5J4 1-248); conditions: protein: recombinant; tags: N-terminal GST; dsDNA, one strand shown
T2 sequence: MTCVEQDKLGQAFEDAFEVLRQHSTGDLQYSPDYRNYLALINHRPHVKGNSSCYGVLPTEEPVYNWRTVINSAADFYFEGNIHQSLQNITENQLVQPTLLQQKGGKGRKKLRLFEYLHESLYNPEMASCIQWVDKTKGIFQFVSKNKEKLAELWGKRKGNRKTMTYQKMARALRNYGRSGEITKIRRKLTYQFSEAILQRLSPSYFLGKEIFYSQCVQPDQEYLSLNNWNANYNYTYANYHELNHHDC
How it was run: as §1

ELF4 = ELF4 (Homo sapiens, UniProt Q99607 1-663); conditions: protein: recombinant; tags: N-terminal GST; dsDNA, one strand shown
Chain of ELF4 (Q99607 whole entry): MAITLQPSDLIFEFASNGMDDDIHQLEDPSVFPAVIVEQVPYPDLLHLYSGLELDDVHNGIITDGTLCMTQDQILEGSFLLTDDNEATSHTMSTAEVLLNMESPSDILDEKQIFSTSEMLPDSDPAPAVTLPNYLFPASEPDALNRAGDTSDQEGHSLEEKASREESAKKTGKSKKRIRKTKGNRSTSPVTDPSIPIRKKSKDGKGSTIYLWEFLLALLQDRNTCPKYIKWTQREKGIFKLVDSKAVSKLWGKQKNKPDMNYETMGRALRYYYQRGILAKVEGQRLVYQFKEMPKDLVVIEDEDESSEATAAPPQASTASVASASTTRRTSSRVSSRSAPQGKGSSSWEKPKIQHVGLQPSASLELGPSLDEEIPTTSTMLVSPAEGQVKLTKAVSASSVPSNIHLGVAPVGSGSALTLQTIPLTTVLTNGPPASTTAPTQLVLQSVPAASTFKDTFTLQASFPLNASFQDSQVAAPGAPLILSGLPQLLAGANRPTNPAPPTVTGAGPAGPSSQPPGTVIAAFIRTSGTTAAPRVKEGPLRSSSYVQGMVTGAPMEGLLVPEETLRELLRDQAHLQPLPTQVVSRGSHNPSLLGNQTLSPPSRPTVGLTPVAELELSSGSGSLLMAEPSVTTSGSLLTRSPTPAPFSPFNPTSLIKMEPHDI
How it was run: as §1

ELK4 = target: T3, ELK4 (Homo sapiens, UniProt P28324-2 1-405); conditions: protein: recombinant; tags: N-terminal GST; dsDNA, one strand shown
T3 sequence: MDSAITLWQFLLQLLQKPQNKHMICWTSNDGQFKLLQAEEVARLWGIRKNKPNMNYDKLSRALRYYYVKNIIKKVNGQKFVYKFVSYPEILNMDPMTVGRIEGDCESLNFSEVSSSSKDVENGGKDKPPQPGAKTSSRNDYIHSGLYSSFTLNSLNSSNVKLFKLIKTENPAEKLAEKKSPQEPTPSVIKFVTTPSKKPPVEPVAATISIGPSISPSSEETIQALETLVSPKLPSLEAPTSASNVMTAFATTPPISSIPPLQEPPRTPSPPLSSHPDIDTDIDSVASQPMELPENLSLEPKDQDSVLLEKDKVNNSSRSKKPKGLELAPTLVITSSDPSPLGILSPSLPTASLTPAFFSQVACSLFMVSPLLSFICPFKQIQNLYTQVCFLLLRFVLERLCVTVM
How it was run: as §1

ETV2 = target: T4, ETV2 (Homo sapiens, UniProt O00321 1-342); conditions: protein: recombinant; tags: N-terminal GST; dsDNA, one strand shown
T4 sequence: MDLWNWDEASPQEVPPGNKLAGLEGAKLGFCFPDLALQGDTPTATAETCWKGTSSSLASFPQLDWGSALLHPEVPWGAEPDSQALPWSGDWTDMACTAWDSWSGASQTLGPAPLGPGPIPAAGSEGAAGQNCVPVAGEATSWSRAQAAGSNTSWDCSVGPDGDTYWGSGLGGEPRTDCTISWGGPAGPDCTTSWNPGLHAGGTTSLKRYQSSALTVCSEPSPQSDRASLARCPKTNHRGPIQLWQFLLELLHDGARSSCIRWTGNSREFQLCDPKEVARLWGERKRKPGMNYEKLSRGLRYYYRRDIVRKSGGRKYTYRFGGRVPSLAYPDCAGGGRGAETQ
How it was run: as §1

ELF3 = target: T5, ELF3 (Homo sapiens, UniProt P78545 1-371); conditions: protein: recombinant; tags: N-terminal GST; dsDNA, one strand shown
T5 sequence: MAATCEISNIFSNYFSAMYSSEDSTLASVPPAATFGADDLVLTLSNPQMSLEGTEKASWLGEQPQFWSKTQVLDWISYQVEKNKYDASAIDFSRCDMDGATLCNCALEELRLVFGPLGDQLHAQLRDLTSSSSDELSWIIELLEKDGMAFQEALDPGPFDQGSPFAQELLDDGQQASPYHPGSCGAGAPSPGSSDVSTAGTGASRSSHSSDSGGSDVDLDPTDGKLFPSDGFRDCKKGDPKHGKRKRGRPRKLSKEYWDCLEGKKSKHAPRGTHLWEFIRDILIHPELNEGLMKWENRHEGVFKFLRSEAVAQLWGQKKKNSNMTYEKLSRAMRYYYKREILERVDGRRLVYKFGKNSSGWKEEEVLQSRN
How it was run: as §1

CRX = CRX (Homo sapiens, UniProt O43186 1-299); conditions: protein: recombinant; tags: N-terminal GST; dsDNA, one strand shown
Chain of CRX (O43186 whole entry): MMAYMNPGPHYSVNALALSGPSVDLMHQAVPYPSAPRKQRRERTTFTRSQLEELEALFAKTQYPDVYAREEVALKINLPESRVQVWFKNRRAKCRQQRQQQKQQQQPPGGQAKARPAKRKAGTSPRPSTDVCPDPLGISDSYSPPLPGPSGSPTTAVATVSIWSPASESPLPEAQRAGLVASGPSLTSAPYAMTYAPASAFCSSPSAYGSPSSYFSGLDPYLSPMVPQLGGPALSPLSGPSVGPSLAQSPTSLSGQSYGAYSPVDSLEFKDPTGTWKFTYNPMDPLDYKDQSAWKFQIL
How it was run: as §1

ETV1 = ETV1 (Homo sapiens, UniProt P50549 1-477); conditions: protein: recombinant; tags: N-terminal GST; dsDNA, one strand shown
Chain of ETV1 (P50549 whole entry): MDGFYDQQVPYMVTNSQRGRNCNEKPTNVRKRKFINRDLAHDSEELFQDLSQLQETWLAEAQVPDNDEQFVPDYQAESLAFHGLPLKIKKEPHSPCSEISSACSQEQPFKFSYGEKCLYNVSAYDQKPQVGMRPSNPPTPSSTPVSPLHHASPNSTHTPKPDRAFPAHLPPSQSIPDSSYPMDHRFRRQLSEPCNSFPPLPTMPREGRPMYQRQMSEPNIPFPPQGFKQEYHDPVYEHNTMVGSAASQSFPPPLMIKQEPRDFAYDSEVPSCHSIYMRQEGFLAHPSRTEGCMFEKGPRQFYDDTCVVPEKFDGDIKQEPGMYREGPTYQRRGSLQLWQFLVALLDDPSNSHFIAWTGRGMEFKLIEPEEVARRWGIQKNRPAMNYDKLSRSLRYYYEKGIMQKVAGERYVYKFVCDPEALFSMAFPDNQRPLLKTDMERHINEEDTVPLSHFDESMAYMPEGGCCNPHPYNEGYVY
How it was run: as §1

ERF = target: T6, ERF (Homo sapiens, UniProt P50548 1-548); conditions: protein: recombinant; tags: N-terminal GST; dsDNA, one strand shown
T6 sequence: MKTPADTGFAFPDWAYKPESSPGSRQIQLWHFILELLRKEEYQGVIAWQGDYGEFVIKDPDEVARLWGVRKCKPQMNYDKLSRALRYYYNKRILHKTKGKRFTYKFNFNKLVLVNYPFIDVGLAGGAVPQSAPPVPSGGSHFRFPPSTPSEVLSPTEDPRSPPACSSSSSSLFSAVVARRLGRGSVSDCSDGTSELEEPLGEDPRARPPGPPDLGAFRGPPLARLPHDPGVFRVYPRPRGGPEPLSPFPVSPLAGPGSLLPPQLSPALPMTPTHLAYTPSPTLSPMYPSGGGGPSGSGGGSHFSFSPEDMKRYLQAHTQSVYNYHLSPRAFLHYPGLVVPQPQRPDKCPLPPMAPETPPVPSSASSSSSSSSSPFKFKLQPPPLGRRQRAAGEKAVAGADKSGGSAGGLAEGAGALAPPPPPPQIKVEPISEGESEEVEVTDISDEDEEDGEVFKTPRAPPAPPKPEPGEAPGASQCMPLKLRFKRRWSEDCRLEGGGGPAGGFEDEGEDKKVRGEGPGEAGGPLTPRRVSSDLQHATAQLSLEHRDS
How it was run: as §1

ETV3L = target: T7, ETV3L (Homo sapiens, UniProt Q6ZN32 1-361); conditions: protein: recombinant; tags: N-terminal GST; dsDNA, one strand shown
T7 sequence: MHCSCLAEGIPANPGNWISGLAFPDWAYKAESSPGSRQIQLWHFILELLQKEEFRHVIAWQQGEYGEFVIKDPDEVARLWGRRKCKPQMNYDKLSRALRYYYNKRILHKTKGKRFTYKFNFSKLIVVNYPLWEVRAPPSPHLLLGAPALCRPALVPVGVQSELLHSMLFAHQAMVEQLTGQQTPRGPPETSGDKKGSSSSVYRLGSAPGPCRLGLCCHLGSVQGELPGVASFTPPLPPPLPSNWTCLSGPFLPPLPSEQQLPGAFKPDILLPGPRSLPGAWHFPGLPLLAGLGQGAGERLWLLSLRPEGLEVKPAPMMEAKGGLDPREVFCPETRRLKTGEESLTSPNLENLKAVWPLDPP
How it was run: as §1

ETS2 = target: T8, ETS2 (Homo sapiens, UniProt P15036 1-469); conditions: protein: recombinant; tags: N-terminal GST; dsDNA, one strand shown
T8 sequence: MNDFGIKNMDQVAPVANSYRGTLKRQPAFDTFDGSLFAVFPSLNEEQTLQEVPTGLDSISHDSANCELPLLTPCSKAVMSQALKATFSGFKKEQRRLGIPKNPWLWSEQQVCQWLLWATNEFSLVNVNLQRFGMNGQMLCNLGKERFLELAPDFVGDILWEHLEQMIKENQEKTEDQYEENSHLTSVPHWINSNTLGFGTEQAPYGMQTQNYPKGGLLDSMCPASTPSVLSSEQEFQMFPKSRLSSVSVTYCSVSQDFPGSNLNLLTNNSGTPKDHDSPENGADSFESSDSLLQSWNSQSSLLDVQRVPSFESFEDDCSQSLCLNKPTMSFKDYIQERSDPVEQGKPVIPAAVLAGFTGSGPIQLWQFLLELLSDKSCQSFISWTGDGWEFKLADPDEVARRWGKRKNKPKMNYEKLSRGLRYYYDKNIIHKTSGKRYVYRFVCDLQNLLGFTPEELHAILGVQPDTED
How it was run: as §1

SPDEF = target: T9, SPDEF (Homo sapiens, UniProt O95238 1-335); conditions: protein: recombinant; tags: N-terminal GST; dsDNA, one strand shown
T9 sequence: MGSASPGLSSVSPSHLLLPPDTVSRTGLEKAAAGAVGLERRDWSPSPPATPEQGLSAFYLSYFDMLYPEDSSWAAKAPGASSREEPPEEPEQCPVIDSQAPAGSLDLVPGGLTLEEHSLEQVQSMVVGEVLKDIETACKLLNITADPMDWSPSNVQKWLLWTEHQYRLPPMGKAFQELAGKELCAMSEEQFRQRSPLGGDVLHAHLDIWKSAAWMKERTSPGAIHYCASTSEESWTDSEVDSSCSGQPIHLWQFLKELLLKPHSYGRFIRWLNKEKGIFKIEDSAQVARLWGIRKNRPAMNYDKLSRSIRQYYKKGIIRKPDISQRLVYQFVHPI
How it was run: as §1

ETV7 = target: T10, ETV7 (Homo sapiens, UniProt Q9Y603 1-341); conditions: protein: recombinant; tags: N-terminal GST; dsDNA, one strand shown
T10 sequence: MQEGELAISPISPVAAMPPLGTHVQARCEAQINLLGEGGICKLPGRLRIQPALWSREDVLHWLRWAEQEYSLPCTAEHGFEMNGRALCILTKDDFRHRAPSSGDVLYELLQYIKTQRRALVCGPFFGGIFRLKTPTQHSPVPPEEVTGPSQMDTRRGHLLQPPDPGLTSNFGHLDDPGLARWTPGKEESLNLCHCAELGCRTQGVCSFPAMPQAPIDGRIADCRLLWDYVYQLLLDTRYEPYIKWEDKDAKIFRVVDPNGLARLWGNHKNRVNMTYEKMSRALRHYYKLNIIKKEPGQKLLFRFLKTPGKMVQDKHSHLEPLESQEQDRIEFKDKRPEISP
How it was run: as §1

ELF5 = target: T11, ELF5 (Homo sapiens, UniProt Q9UKW6-2 1-255); conditions: protein: recombinant; tags: N-terminal GST; dsDNA, one strand shown
T11 sequence: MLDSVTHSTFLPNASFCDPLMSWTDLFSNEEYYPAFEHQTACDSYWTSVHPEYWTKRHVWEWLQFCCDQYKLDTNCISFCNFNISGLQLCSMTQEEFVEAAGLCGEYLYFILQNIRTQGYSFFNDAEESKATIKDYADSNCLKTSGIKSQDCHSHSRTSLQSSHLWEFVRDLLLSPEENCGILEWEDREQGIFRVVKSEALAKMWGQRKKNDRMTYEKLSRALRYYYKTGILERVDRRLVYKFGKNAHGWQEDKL
How it was run: as §1

ETV3 = target: T12, ETV3 (Homo sapiens, UniProt P41162-2 1-143); conditions: protein: recombinant; tags: N-terminal GST; dsDNA, one strand shown
T12 sequence: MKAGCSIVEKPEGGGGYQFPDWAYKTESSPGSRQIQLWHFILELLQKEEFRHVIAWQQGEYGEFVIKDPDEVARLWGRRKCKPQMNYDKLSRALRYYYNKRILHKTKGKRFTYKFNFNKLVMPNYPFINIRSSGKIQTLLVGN
How it was run: as §1

ETV6 = ETV6 (Homo sapiens, UniProt P41212 1-452); conditions: protein: recombinant; tags: N-terminal GST; dsDNA, one strand shown
Chain of ETV6 (P41212 whole entry): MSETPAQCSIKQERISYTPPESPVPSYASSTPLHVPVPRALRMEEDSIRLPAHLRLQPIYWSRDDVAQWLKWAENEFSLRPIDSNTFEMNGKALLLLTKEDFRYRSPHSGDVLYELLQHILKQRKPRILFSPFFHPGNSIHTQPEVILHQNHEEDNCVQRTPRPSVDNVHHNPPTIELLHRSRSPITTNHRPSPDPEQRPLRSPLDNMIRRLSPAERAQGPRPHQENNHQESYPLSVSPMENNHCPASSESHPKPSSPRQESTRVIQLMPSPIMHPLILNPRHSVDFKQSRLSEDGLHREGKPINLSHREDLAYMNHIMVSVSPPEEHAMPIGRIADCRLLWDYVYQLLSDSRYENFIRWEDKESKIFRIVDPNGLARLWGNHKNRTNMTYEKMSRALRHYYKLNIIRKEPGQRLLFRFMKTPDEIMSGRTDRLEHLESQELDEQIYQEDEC
How it was run: as §1

Which binding signal (FEV) does the source give for AATTCG here?
Its binding signal is 1.26 fold enrichment (6-mer frequency, TF over GST control).

And the binding signal (ETV5)?
The binding signal was 1.31 fold enrichment (6-mer frequency, TF over GST control).

And the binding signal (HSF1)?
Its binding signal is 1.76 fold enrichment (6-mer frequency, TF over GST control).

What about the binding signal (SPIC) of the same sequence?
The binding signal was 1.43 fold enrichment (6-mer frequency, TF over GST control).

And the binding signal (ELF4)?
The binding signal was 1.26 fold enrichment (6-mer frequency, TF over GST control).

What about the binding signal (ELK4) of the same sequence?
Its binding signal is 1.23 fold enrichment (6-mer frequency, TF over GST control).

And the binding signal (ETV2)?
The binding signal was 1.19 fold enrichment (6-mer frequency, TF over GST control).

What about the binding signal (ELF3) of the same sequence?
Its binding signal is 1.3 fold enrichment (6-mer frequency, TF over GST control).

What about the binding signal (CRX) of the same sequence?
Its binding signal is 1.57 fold enrichment (6-mer frequency, TF over GST control).

And the binding signal (ETV1)?
Its binding signal is 1.18 fold enrichment (6-mer frequency, TF over GST control).

What about the binding signal (ERF) of the same sequence?
Its binding signal is 1.38 fold enrichment (6-mer frequency, TF over GST control).

What about the binding signal (ETV3L) of the same sequence?
Its binding signal is 1.38 fold enrichment (6-mer frequency, TF over GST control).

And the binding signal (ETS2)?
The binding signal was 1.23 fold enrichment (6-mer frequency, TF over GST control).

And the binding signal (SPDEF)?
The binding signal was 1.25 fold enrichment (6-mer frequency, TF over GST control).

What about the binding signal (ETV7) of the same sequence?
Its binding signal is 1.32 fold enrichment (6-mer frequency, TF over GST control).

And the binding signal (ELF5)?
Its binding signal is 1.2 fold enrichment (6-mer frequency, TF over GST control).

What about the binding signal (ETV3) of the same sequence?
The binding signal was 1.29 fold enrichment (6-mer frequency, TF over GST control).

What about the binding signal (ETV6) of the same sequence?
Its binding signal is 1.24 fold enrichment (6-mer frequency, TF over GST control).
